Screens: PubChem BioAssay, National Center for Advancing Translational Sciences (NCATS)
Sampled rows, rich in hits. Any-hit rate of the full collection: about 6.1%.
D1 PAM = potentiators of human D1 dopamine receptor; HEK293 TREx D1 cells, calcium flux, dopamine EC20 potentiation; 360,000 compounds, 0.036% hits; potentiation, % at 10 µM; AID 504651; in the data active = potentiation above about 30%
Target sequence (P21728 whole entry, looked up): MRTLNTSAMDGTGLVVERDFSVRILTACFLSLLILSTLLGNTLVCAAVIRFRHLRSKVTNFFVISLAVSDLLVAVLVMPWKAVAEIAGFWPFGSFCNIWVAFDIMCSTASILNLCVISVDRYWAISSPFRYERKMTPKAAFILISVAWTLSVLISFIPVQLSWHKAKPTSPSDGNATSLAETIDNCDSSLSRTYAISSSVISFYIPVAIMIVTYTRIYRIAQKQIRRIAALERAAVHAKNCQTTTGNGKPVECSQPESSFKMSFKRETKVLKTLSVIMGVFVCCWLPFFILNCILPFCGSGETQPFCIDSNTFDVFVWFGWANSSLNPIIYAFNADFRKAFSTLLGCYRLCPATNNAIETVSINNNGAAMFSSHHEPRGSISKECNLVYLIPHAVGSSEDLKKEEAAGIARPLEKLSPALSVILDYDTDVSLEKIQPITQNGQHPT
DRD3 antagonist = antagonists of human D3 dopamine receptor. P35462. D3R cells, DiscoveRx beta-arrestin luminescence, antagonist mode; hits give low values. max response, negative = inhibition, %. 360,000 compounds, 2.5% hits. AID 652054; in the data active = max response below about -50%; inconclusive = no clear call, values can overlap the other calls
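Cells expressing the human receptor were seeded at 1500 cells/well, incubated overnight at 37 degrees C in 5% CO2, then exposed to library compounds with dopamine controls for 90 minutes at 37 degrees C before luminescent detection.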
D1 agonist = agonists of human D1 dopamine receptor; P21728; AID 504660; HEK293 T-REx D1 cells, calcium flux, agonist mode; activation, % at 2 µM; 360,000 compounds, 1% hits; in the data active = activation above about 30%
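Agonism was scored from calcium flux recorded over 180 s (1 read/s) after pintool compound addition, following a 10-cycle baseline. Cells were inducible force-coupled HEK293 TREx D1, plated overnight at 30 C and loaded with no-wash calcium dye.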
ERG Ets-DNA blk = inhibitors of human ERG Ets domain-DNA interaction | Potency, µM (top dose mostly 76.9 µM), actives largely listed as inhibitors | P11308 | fluorescence polarization, His-ERG Ets domain / labelled DNA | AID 624246 | 370,000 compounds, 0.028% hits; active = well fitted inhibition curve with a large enough effect in the polarisation, with a control signal flat; inconclusive = small, poorly fitted or top-dose-only effect, or effect the other way, or a change in a side signal; inactive = no such curve, though single readings can be large or run the other way; the % refers to the polarisation;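 note: polarization taken with two DNA probes labelled with fluorescein and Texas red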
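His-tagged ERG Ets domain (1 uM in the protein solution; 300mM KCl, 50mM Tris-HCl, 1mM EDTA, 1mM DTT, pH 7.5) received compound, then a probe mix of 5 nM fluorescein-DNA and 100nM Texas-615-DNA. Fluorescence polarization was read for both dyes.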
D1 antagonist = blocks dopamine activation of the human D1 receptor. P21728. HEK293 TREx D1 cells, calcium flux, dopamine EC80; hits give low values. activity change, negative = inhibition, % at 10 µM. 360,000 compounds, 3.2% hits. AID 504652; in the data active = activity change below about -30%
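Antagonism measured as reduced calcium response to an EC80 dopamine addition following 180 s compound pre-read; cells were inducible HEK293 Trex D1 plated overnight at 30 C, read kinetically at 1 cycle/sec.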
DRD3 agonist = activates the human D3 dopamine receptor; P35462; D3R DiscoveRx beta-arrestin cells, luminescence, 90 min; max activation, %; 410,000 compounds, 0.58% hits; in the data active = max activation above about 30%
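Cells at 1500/well, incubated overnight, then treated with pinned compounds (dopamine as control) for 90 min at 37 degrees C. DiscoveRx reagent added for 30 - 60 minutes at room temperature; luminescence read.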
Hits are given with their value; – = inactive; ? = inconclusive; · = no result given; ! = not confirmed by another sample.

SMILES	D1 PAM	DRD3 antagonist	D1 agonist	ERG Ets-DNA blk	D1 antagonist	DRD3 agonist
Cc1cccc(C)c1NC(=O)N1CCC(c2nc3ccccc3o2)CC1	–	-75	–	–	–	–
COC(=O)c1cc(Cl)c(NC(=O)c2cc(OC)c(OC)c(OC)c2)cc1OC	–	–	–	–	–	41.1
COc1ccc(/C=N/Nc2ccc([N+](=O)[O-])cc2)cc1O	–	-53	31	–	–	–
CNCCC=C1c2ccccc2CCc2ccccc21	–	-91.2	–	–	-78.8	–
CN[C@@H](CO)C(=O)NC[C@H]1O[C@@H](n2cnc3c(N)ncnc32)[C@H](O)[C@@H]1O	·	–	·	·	·	–
Cc1cccnc1NC(=O)Cn1nc(C)c([N+](=O)[O-])c1C	–	–	–	–	–	–
COCCNC(=O)Cn1cc(/C=C(\C#N)C(=O)NC2CCCC2)c2ccccc21	33	-60	–	–	–	–
COc1ccc2nc(N3CCCCC3)c(C#N)cc2c1	–	–	–	–	–	–
Cc1cc(C)n2cc(CSc3nc4cc(Cl)ccc4o3)nc2n1	–	-51	–	–	–	–
CSc1ccccc1OCc1cc(C(=O)N2CCC(c3ccncc3)CC2)no1	–	·	–	·	–	·
CN(Cc1ccccc1F)Cc1cc(=O)oc2cc(O)c(Cl)cc12	–	–	–	–	–	–
Cc1ccccc1NC(=O)COC(=O)c1cccnc1	–	–	–	–	–	–
COc1cc2c(=O)n(CC3CCCO3)c(=O)n(CC(=O)Nc3cccc(Cl)c3)c2cc1OC (stereo unspecified)	–	–	–	–	-44	–
CCCCN(CCCC)CCNC(=O)c1cn(C)c2ccc(S(=O)(=O)N3CCOCC3)cc2c1=O	–	·	–	–	-35	–
CN1CCN(S(=O)(=O)c2ccc(N3CCN(S(=O)(=O)/C=C/c4ccccc4)CC3)nc2)CC1	–	–	–	–	-49.5	–
COc1ncnc2c1ncn2CCCN1CCN(Cc2cccc3ccccc23)CC1	·	?	·	·	·	–
COc1ccc(Cl)cc1-c1cc(C(=O)NCc2ccccc2)[nH]n1	·	-59	·	·	·	–
CCCC1CCC(C(=O)Nn2c(C)nc3ccccc3c2=O)CC1 (stereo unspecified)	–	–	–	·	–	–
Cc1sc2ncn(CC(=O)NCC(=O)N(C)C3CCCCC3)c(=O)c2c1C	–	–	–	–	-34.4	–
COc1ccc(Cc2nc3ccccc3n2Cc2ccccc2C)cc1	–	·	–	–	–	–
CCOC(=O)c1noc2ncn(CC(=O)O)c(=O)c12	–	·	–	–	–	–
COc1ccc(S(=O)(=O)Nc2cc(C(=O)NCCCOC(C)C)ccc2N2CCOCC2)cc1	–	–	–	–	–	–
Cc1ccc(N2CCN(CC(O)COc3cccc(C)c3)CC2)cc1 (stereo unspecified)	–	?	–	–	–	–
Cc1cc(NC(=O)CSc2nc3c(c(=O)n2Cc2ccccc2)SC(C)C3)no1 (stereo unspecified)	–	–	–	–	–	–
COc1cccc(-n2ccnc2SCC(=O)Nc2cccc(C)c2C)c1	–	·	–	–	–	–
SMILES	D1 PAM	DRD3 antagonist	D1 agonist	ERG Ets-DNA blk	D1 antagonist	DRD3 agonist
CS(=O)(=O)N(CC(=O)N1CCCCC1)Cc1ccc(Cl)cc1	–	–	–	–	–	–
Cc1ccccc1NS(=O)(=O)c1cccc2nonc12	–	–	–	–	–	–
O=C(CN1C(=O)COc2ccccc21)NCCN1CCCC1	–	–	–	–	–	–
Cc1nnc(N)nc1C	–	–	–	–	-38	–
O=C(Nc1ccccc1C(=O)Nc1nnc(C(F)(F)F)s1)c1ccccc1	–	–	–	–	-39	–
Cc1nc2ccc(NC(=O)c3cncc(Br)c3)cc2s1	–	–	–	–	-36	–
N#CNC(=Nc1cccc(C(F)(F)F)c1)SCc1ccc(C(=O)O)cc1	–	–	–	–	–	–
CCOC(=O)[C@H]1[C@H]2COc3ccc(OC)cc3[C@@H]2N2C(=O)CN(CCc3c[nH]c4ccccc34)C(=O)[C@@]12C	–	–	–	–	·	58
O=C(c1cnsn1)N1CCCC(Nc2ccc(F)c(F)c2)C1 (stereo unspecified)	–	?	–	–	-65	–
CCn1c(CN2CCC(C)CC2)nc2cc(S(=O)(=O)N3CCCCC3)ccc21	·	-83	·	·	·	–
Cc1cc(C)nc(Nc2nc3ccccc3o2)n1	–	–	–	–	-31	–
O=C(CCSc1ccc(Cl)cc1)c1ccco1	–	–	–	–	–	–
COc1ccc(NC(=O)c2ccc3c(c2)CCN3S(=O)(=O)c2ccccc2)cc1	–	–	–	–	-51!	–
Clc1ccc(CN(CC2CCCO2)C(c2cccs2)c2nnnn2C2CCCC2)cc1 (stereo unspecified)	–	–	–	–	-53	–
CCNC(=O)N(C)[C@H]1C[C@H]2c3[nH]c4ccccc4c3CCN2C[C@H]1[C@H](C)O	·	–	·	·	·	–
N#Cc1cc2ccccc2nc1SCC(=O)Nc1ccc(S(=O)(=O)N2CCCC2)cc1	–	–	41	–	–	–
Cc1cccc(NC(=O)CNC(=O)c2cc(S(=O)(=O)N(C)C)ccc2N2CCCC2)c1C	·	–	·	·	·	–
NNC(=O)c1[nH]c2ccc([N+](=O)[O-])cc2c1-c1ccccc1	–	–	–	–	–	–
O=S(=O)(NC1=NCCCCCC1)c1cccs1	–	–	–	·	–	–
O=C(c1ccccc1)c1ccc(OCC(O)CNCc2ccc(F)cc2)cc1 (stereo unspecified)	–	–	51.6	–	–	–
Cn1cc(CN2CCN(c3ccccc3)CC2)c2ccccc21	–	-79	–	–	–	–
O=C(COC(=O)Cn1cnc2ccccc21)Nc1ccc2c(c1)C(=O)c1ccccc1C2=O	–	–	–	–	–	–
COCC(=O)N/N=C\c1ccccc1OC/C=C/c1ccccc1	–	–	–	–	–	–
CC(C)(C)NC(=O)NC(=O)CN1CCN(c2ccc(O)cc2)CC1	–	–	–	–	–	–
COc1ccccc1C(CCNS(=O)(=O)c1ccc(C)cc1)c1ccco1 (stereo unspecified)	–	–	42	–	–	–
SMILES	D1 PAM	DRD3 antagonist	D1 agonist	ERG Ets-DNA blk	D1 antagonist	DRD3 agonist
Cc1nc(SCC(=O)NCC2CCCO2)[nH]c(=O)c1C (stereo unspecified)	–	–	–	–	–	–
COc1ccc2[nH]cc(C(=O)CN3CCCCC3C)c2c1 (stereo unspecified)	–	·	–	·	–	·
CC(C)C[C@H]1CN([C@@H](CC(C)C)CN2CCCC2CN2C(=S)NC[C@@H]2Cc2ccccc2)C(=S)N1CC1CCCCC1 (stereo partly specified)	·	-112	·	·	·	–
C/C(=N\NC(=O)c1nnn(-c2nonc2N)c1CN(C)c1ccccc1)c1ccc(O)cc1	–	–	–	–	–	–
O=c1c2[nH]c3cccc(Cl)c3c2ncn1CC1CCCO1 (stereo unspecified)	–	–	–	–	-30	–
CC1CCN(C(=O)CCCN2C(=O)c3cccnc3Oc3ccc(Cl)cc32)CC1	–	-64.7	–	–	–	–
O=C(NCc1ccco1)c1cccc2c1C(=O)c1ccc(N3CCCC3)cc1S2(=O)=O	·	–	·	–	·	–
